Data as given in PubChem BioAssay (NCI).
About 83,000 compounds went through this panel and 20% of them were active in at least one assay; those are over-represented in the sample as a whole.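 Note: values are percent growth. 100 is the growth of untreated cells, values between 100 and 0 indicate rising inhibition; between -100 and 0 indicates cell death.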 Unmarked numbers belong to inactive results. The source made the active and inactive calls. The calls were made as follows: active = growth percent below 10; inactive = the rest.

system: HCT-15 colon; assay: NCI-60 one-dose screen, 48 h (100 = growth as untreated, 0 = no growth, -100 = all killed); conditions: 10 µM unless noted

Q: For `O=C(/C=C/Nc1ccc2oc(=O)ccc2c1)c1cc2cc(Br)ccc2oc1=O`, which growth is on record?
A: 102%

Q: How did the growth turn out when `CC1(c2cc3cc(Cl)ccc3oc2=O)NC(=O)c2c(/C=C/C(=O)OC3CC4CCC3(C)C4(C)C)cccc2N1` (stereo unspecified) was run?
A: 66.4%

Q: For `COc1ccc(-c2ccnc(SCc3cc4ccccc4[nH]c3=O)n2)cc1OC`, which growth is on record?
A: 39.5%

Q: Which growth does the source give for `CC12CC[C@@H]3[C@]4(C)COC(c5cn[nH]c5-c5cccc(Br)c5)O[C@@H]4CC[C@@]3(C)[C@@H]1CC(C1=CCOC1=O)O2` (stereo partly specified) here?
A: 23.3%

Q: With `O=C(c1ccc(OCCN2CCOCC2)cc1)C1[C@H](c2ccc(Cl)cc2)[C@@H](c2ccccc2)NC12C(=O)Nc1ccc(Br)cc12` (stereo partly specified) as the compound, how does the growth read?
A: 8.44% (active)

Q: `COc1ccc2c(c1)c(/C=N/Nc1ccc3ccccc3n1)cn2C` was tested. Which growth did it give?
A: -44.8% (active)

Q: Which growth does the source give for `CN(C)CCOc1ccc(C(=O)C2[C@H](c3ccc(Cl)cc3)[C@@H](c3ccccc3)NC23C(=O)Nc2ccc(Br)cc23)cc1` (stereo partly specified) here?
A: -81.5% (active)

Q: How did the growth turn out when `O=c1[nH]c2ccc(Cl)cc2cc1CSc1nccc(-c2ccc(Cl)cc2)n1` was run?
A: 56.9%

Q: Which growth does the source give for `COc1cccc(/C=C/c2nc3ccccc3c(=O)n2CC(=O)Nc2ccc(Cl)cc2)c1` here?
A: 88.3%

Q: For `CCCSc1nc(Nc2ccc(S(N)(=O)=O)cc2)c(C#N)c(-c2cc(OC)c(OC)c(OC)c2)n1`, which growth is on record?
A: 15.3%

Q: `CC(/C=C1\SC(=S)N(CCCC(=O)NC(CC(C)C)C(=O)O)C1=O)=C\c1ccccc1` (stereo unspecified) was tested. Which growth did it give?
A: 98.6%

Q: For `COc1ccc(/C=C/c2nc3ccccc3c(=O)n2CC(=O)Nc2ccc(Cl)cc2)cc1`, which growth is on record?
A: 75.2%

Q: `Cn1cc(-c2cc3nc(-c4cn(C)c5ncc(Br)cc45)cc(N)n3n2)c2cc(Cl)ccc21` was tested. Which growth did it give?
A: -77.6% (active)

Q: With `Cn1cc(-c2cc(N)n3nc(-c4cn(C)c5ncccc45)cc3n2)c2cccnc21` as the compound, how does the growth read?
A: -91.7% (active)

Q: `Cc1ccc([C@H]2C(C(=O)c3ccc(Cl)cc3)C3(N[C@@H]2c2ccccc2)C(=O)Nc2ccc(Cl)cc23)cc1` (stereo partly specified) was tested. Which growth did it give?
A: 47.1%

Q: For `O=C(Cn1c(/C=C/c2ccccc2)nc2ccccc2c1=O)Nc1ccc(Cl)cc1`, which growth is on record?
A: 78%

Q: Which growth does the source give for `CC12CC[C@@H]3[C@]4(C)COC(c5cn[nH]c5-c5cccc(Cl)c5)O[C@@H]4CC[C@@]3(C)[C@@H]1CC(C1=CCOC1=O)O2` (stereo partly specified) here?
A: 35.1%

Q: Which growth does the source give for `CCCCSc1nc(Nc2ccc(S(N)(=O)=O)cc2)c(C#N)c(-c2cc(OC)c(OC)c(OC)c2)n1` here?
A: 25.7%

Q: With `CCOC(=O)/C=C/c1cccc2c1C(=O)NC(C)(c1cc3cc(Cl)ccc3oc1=O)N2` (stereo unspecified) as the compound, how does the growth read?
A: 20.9%

Q: `O=C(c1ccc(OCCN2CCOCC2)cc1)C1[C@H](c2ccc(Cl)cc2)[C@@H](c2ccccc2)NC12C(=O)Nc1ccc(Cl)cc12` (stereo partly specified) was tested. Which growth did it give?
A: 16.2%

Q: With `CC(C)c1sc(NC(=O)c2cc(NC(=O)c3cc(NC(=O)c4nccn4C)cn3C)cn2C)nc1C(=O)NCCCN(C)C` as the compound, how does the growth read?
A: 104%

Q: How did the growth turn out when `COc1c(F)ccc(C(=O)Nc2ccc3nc(NC(=O)C4CCCN(S(=O)(=O)c5ccc(Cl)cc5)C4)sc3c2)c1F` (stereo unspecified) was run?
A: 72.8%

Q: With `O=C(N1c2ccccc2Sc2ccccc21)n1ccc2cccnc21` as the compound, how does the growth read?
A: 40.2%

Q: `Cn1cc(-c2cc(N)n3nc(-c4cn(C)c5ncc(Br)cc45)cc3n2)c2cc(Br)cnc21` was tested. Which growth did it give?
A: -76.6% (active)

Q: For `CC1=C(C#N)C2=NNCC(c3ccccc3)=NN2C(c2ccccc2)=C1`, which growth is on record?
A: 104%

Q: With `C=C1CC[C@@H]2[C@]3(C)COC(c4cn[nH]c4-c4ccc(F)cc4)O[C@@H]3CC[C@@]2(C)[C@@H]1C/C=C1/C(=O)OCC1O` (stereo partly specified) as the compound, how does the growth read?
A: -56.8% (active)
